Assay results from PubChem BioAssay (NCATS).
Values without a mark were called inactive. Results filed as inconclusive are left out. A call without a number means that no potency is given here. Active and inactive are the calls of the source. Calls follow the shape of the dose curve; as a rule, active = well fitted curve in the direction sought with a large enough effect; inconclusive = small, poorly fitted or top-dose-only effect, or another doubt; inactive = no such curve, though single readings can be large; an effect the other way counts as inactive or inconclusive.

Assays:
[1] = biological target: Glutathione peroxidase 1 (Homo sapiens) (UniProt P07203); assay: Primary qHTS Assay for Inhibitors of Recombinant Selenoprotein Glutathione Peroxidase 1 (GPX1) (AID 1845191); also: nearly all actives have a fitted effect of over 65% in size
Method in brief: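 GR-coupled assay: compounds preincubated 30 min at room temperature with GPX1, then reaction started with CHP; final 10 nM GPX1, 1 mM GSH, 0.5 mM CHP, 0.5 mM NADPH, 100 nM GR, 0.01% BSA, pH 7.5 Tris buffer. NADPH fluorescence (340/450 nm) read at 0 and 15 min.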

[2] = biological target: Phospholipid hydroperoxide glutathione peroxidase GPX4 (Homo sapiens) (UniProt P36969); assay: Primary qHTS Assay for Inhibitors of Recombinant Selenoprotein Glutathione Peroxidase 4 (GPX4) (AID 1845192); also: nearly all actives have a fitted effect of over 65% in size; as to activity change, negative = inhibition: series mostly up to about 50 µM
Method in brief: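 GR-coupled assay: recombinant GPX4 preincubated 30 min with compound at room temperature; final 200 nM GPX4, 1 mM GSH, 0.5 mM cumene hydroperoxide, 0.5 mM NADPH, 100 nM GR, 0.01% BSA, pH 7.5 Tris. NADPH fluorescence (340/450 nm) read at 0 and 15 min.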

[3] = biological target: Luciferin 4-monooxygenase (Photinus pyralis) (UniProt P08659); assay: Primary firefly luciferase (FLuc) qHTS assay for identification of artifact compounds. (AID 1845220); also: nearly all actives have a fitted effect of over 60% in size; also: potency is read from the fitted curve at half-maximal effect; as to activity change, negative = inhibition: series mostly up to about 54 µM
Method in brief: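 D-luciferin and ATP (10 uM each, final) in Tris acetate buffer pH 7.6 were incubated with compounds for 15 min at room temperature. The reaction was started with 10 nM Photinus pyralis luciferase and luminescence read after 5 min. Percent inhibition was fitted to a 4-parameter Hill equation.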

[4] = Primary fluorescence-based thiol-reactive (MSTI) qHTS assay for identification of artifact compounds. (AID 1845221); also: nearly all actives have a fitted effect of over 65% in size; also: potency is read from the fitted curve at half-maximal effect;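 as to activity change, negative = thiol reactive: series mostly up to about 54 µM; thiol-reactive compounds lower the probe fluorescence signal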
Method in brief: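 Curve-fitted percent inhibition (4-parameter Hill) derived from fluorescence, Ex 525/Em 598 nm, scaled with Acetyl-MSTI and MSTI; 1 h incubation at room temperature.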

[5] = test system: Nanoluciferase (engineered Oplophorus gracilirostris luciferase); assay: Primary Nanoluciferase (NLuc) qHTS assay for identification of artifact compounds. (AID 1845222); also: series mostly up to about 54 µM
Method in brief: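 Diluted conditioned medium from NLuc-expressing S16 cells treated with compounds for 15 min at room temperature, then Nano-Glo substrate added; luminescence read after 5 min. Percent inhibition versus no-enzyme and DMSO controls fitted to 4-parameter Hill equation.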

[6] = Primary redox qHTS assay for identification of artifact compounds. (AID 1845223)
Method in brief: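 Amplex Red (25 uM) and HRP (250 mU/mL) in HBSS, with compounds for 15 min, then 250 uM DTT for 30 min, room temperature, dark. Fluorescence 525/598 nm read; normalized to DMSO and 10 uM DA3003; Hill fit.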

Chain of Glutathione peroxidase 1 (Homo sapiens) (P07203 whole entry, looked up): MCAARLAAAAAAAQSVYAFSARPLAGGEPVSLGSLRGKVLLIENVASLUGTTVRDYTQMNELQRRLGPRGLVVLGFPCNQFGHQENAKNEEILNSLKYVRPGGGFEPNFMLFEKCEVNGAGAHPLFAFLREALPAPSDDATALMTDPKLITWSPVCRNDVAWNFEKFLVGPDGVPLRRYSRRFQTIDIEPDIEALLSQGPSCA
Chain of Phospholipid hydroperoxide glutathione peroxidase GPX4 (Homo sapiens) (P36969 whole entry, looked up): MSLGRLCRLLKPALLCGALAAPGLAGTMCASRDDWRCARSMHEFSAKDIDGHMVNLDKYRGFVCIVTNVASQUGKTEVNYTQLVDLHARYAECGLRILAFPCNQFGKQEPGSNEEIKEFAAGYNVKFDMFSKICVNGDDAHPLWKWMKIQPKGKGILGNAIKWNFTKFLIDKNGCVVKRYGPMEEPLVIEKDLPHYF

CC(C)C[C@H](CC(=O)NO)C(=O)N[C@@H](Cc1ccc2ccccc2c1)C(=O)N[C@@H](C)C(=O)NCCN
Potency [1]: inactive
Potency [2]: inactive
Potency [3]: inactive
Potency [4]: inactive
Potency [5]: inactive
Potency [6]: inactive

CNC(=O)c1cc(Oc2ccc3nc(N[C@@H]4CCCC[C@H]4O)sc3c2)ccn1
Potency [1]: inactive
Potency [2]: inactive
Potency [3]: 12000 nM (active)
Potency [4]: inactive
Potency [5]: inactive
Potency [6]: inactive

C=C[C@H]1[C@H](O[C@@H]2O[C@H](CO)[C@@H](O)[C@H](O)[C@H]2O)OC=C(C(=O)OC)[C@H]1CCOC(=O)c1cc(O)c(O)c(O)c1
Potency [1]: inactive
Potency [2]: inactive
Potency [3]: inactive
Potency [4]: 922 nM (active)
Potency [5]: inactive
Potency [6]: inactive

Cc1cccc2c1NC(=O)C2(c1ccc(O)cc1)c1ccc(O)cc1
Potency [1]: inactive
Potency [2]: inactive
Potency [3]: inactive
Potency [4]: inactive
Potency [5]: inactive
Potency [6]: inactive

C/C(=C\CCC1(C)C2CCC(C2)C1(C)O)C(=O)O (centres undefined)
Potency [1]: inactive
Potency [2]: inactive
Potency [3]: inactive
Potency [4]: inactive
Potency [5]: inactive
Potency [6]: inactive

CC(C)CCC1(O)C(=O)C(C)(C)C(O[C@@H]2O[C@H](CO)[C@@H](O)[C@H](O)[C@H]2O)C(C)(C)C1O (some centres undefined)
Potency [1]: inactive
Potency [2]: inactive
Potency [3]: inactive
Potency [4]: 2320 nM (active)
Potency [5]: inactive
Potency [6]: inactive

CC1=CC(=O)CC(C)(CO)C1(O)/C=C/C(C)O[C@@H]1O[C@H](CO)[C@@H](O)[C@H](O)[C@H]1O (some centres undefined)
Potency [1]: inactive
Potency [2]: inactive
Potency [3]: inactive
Potency [4]: 10300 nM (active)
Potency [5]: inactive
Potency [6]: inactive

C[C@@H]([C@@H](O)c1ccc(O)cc1)N1CCC(O)(c2ccccc2)CC1
Potency [1]: inactive
Potency [2]: inactive
Potency [3]: inactive
Potency [4]: inactive
Potency [5]: inactive
Potency [6]: inactive

COc1ncc(Nc2ncc([C@H](C)N3CCN(S(C)(=O)=O)CC3)cc2-c2nc(C)nc(N)n2)cc1F
Potency [1]: inactive
Potency [2]: inactive
Potency [3]: inactive
Potency [4]: inactive
Potency [5]: inactive
Potency [6]: inactive

Cc1ccccc1-n1c([C@H](C)Nc2nc(N)nc3nc[nH]c23)nc2cccc(C)c2c1=O
Potency [1]: inactive
Potency [2]: inactive
Potency [3]: inactive
Potency [4]: inactive
Potency [5]: inactive
Potency [6]: inactive

C=C(C)C(=O)O[C@H]1C[C@@](C)(O)C(=O)CC(O)/C(C)=C\[C@H]2OC(=O)C(=C)[C@H]12 (some centres undefined)
Potency [1]: inactive
Potency [2]: inactive
Potency [3]: inactive
Potency [4]: 2930 nM (active)
Potency [5]: inactive
Potency [6]: inactive

CC(C)=CCC[C@](C)(O[C@@H]1O[C@H](CO)[C@@H](O)[C@H](O)[C@H]1O)[C@H]1CC[C@]2(C)[C@@H]1[C@H](O)CC1[C@@]3(C)CC[C@H](O)C(C)(C)C3[C@@H](O[C@@H]3O[C@H](CO)[C@@H](O)[C@H](O)[C@H]3O)C[C@]12C (some centres undefined)
Potency [1]: inactive
Potency [2]: inactive
Potency [3]: inactive
Potency [4]: inactive
Potency [5]: inactive
Potency [6]: inactive

CC1(C)CC[C@]2(C(=O)O[C@@H]3O[C@H](CO)[C@@H](O)[C@H](O)[C@H]3O)CC[C@]3(C)C(=CCC4[C@@]5(C)C[C@@H](O)[C@H](O)[C@](C)(C=O)C5CC[C@]43C)[C@@H]2[C@@H]1O (some centres undefined)
Potency [1]: inactive
Potency [2]: inactive
Potency [3]: inactive
Potency [4]: 3980 nM (active)
Potency [5]: inactive
Potency [6]: inactive

CC1(C)CC[C@]23CO[C@@]4(CCC5[C@@]6(C)CC[C@H](O[C@@H]7OC[C@H](O[C@@H]8O[C@H](CO)[C@@H](O)[C@H](O)[C@H]8O)[C@H](O)[C@H]7O[C@@H]7O[C@H](CO)[C@@H](O[C@@H]8O[C@H](CO)[C@@H](O)[C@H](O)[C@H]8O)[C@H](O)[C@H]7O)[C@@](C)(CO)C6CC[C@@]5(C)[C@]4(C)C[C@H]2OC2OCC(O)C(O)C2O)C3C1 (some centres undefined)
activity, negative = inhibition [1]: -19.2% [at 9.52 µM]
activity change, negative = inhibition [2]: -5.8% [at 9.73 µM]
activity change, negative = inhibition [3]: -1.22% [at 11.6 µM]
activity change, negative = thiol reactive [4]: 227% [at 11.5 µM]
activity, negative = inhibition [5]: 0% [at 11.6 µM]
redox activity (% of DA3003) [6]: 2.43% [at 11.5 µM]

C[C@@H]1O[C@@H](O[C@H]2[C@@H]3C=CO[C@@H](O[C@@H]4O[C@H](CO)[C@@H](O)[C@H](O)[C@H]4O)[C@@H]3[C@@]3(CO)O[C@@H]23)[C@H](OC(=O)/C=C/c2ccc(O)c(O)c2)[C@H](O)[C@H]1O
Potency [1]: inactive
Potency [2]: inactive
Potency [3]: inactive
Potency [4]: 793 nM (active)
Potency [5]: inactive
Potency [6]: inactive

C[C@@H]1CN(Cc2ccccc2)C[C@H]1c1nc2c(cnn2C2CCOCC2)c(=O)[nH]1
Potency [1]: inactive
Potency [2]: inactive
Potency [3]: inactive
Potency [4]: inactive
Potency [5]: inactive
Potency [6]: inactive

O=C1OCc2cc3cccc(O[C@@H]4O[C@H](CO)[C@@H](O)[C@H](O)[C@H]4O)c3c(O)c21
Potency [1]: inactive
Potency [2]: inactive
Potency [3]: inactive
Potency [4]: 1650 nM (active)
Potency [5]: inactive
Potency [6]: inactive

CCCOC(c1cc2nccc(C(=O)O)c2[nH]1)c1ccccc1Cl (centres undefined)
Potency [1]: inactive
Potency [2]: inactive
Potency [3]: inactive
Potency [4]: inactive
Potency [5]: inactive
Potency [6]: inactive

CCOC(=O)c1sc(NC(=O)[C@H](C(C)C)n2c(=O)[nH]c3ccccc3c2=O)nc1C
Potency [1]: inactive
Potency [2]: inactive
Potency [3]: inactive
Potency [4]: inactive
Potency [5]: inactive
Potency [6]: inactive
